Screening results from PubChem BioAssay.
MCF10A rerep: A quantitative high throughput screen for small molecules that induce DNA re-replication in MCF 10a normal breast cells; MCF 10A DNA re-replication, Hoechst nuclear intensity, 48 h; Potency, µM (top dose mostly 46.1 µM), most hits filed as activators; 350,000 tested, 2.9% active; also: nearly all actives have a fitted effect of over 50% in size
KB-3-1 cytotox: qHTS assay for MDR1-selective chemotherapeutics: Primary screen using the parental adenocarcinoma cell KB-3-1; 400,000 tested, 1.4% active; KB-3-1 viability, CellTiter-Glo ATP luminescence, 72 h; Potency, µM (highest dose often 46.1 µM), hits mostly cytotoxic; AID 1347075, 2019; also: nearly all actives have a fitted effect of over 60% in size
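Parental KB-3-1 viability, qHTS format: 72 h compound exposure, 37 °C; CellTiter-Glo; media-only wells and DMSO plates as controls; concentration-effect fits on corrected data.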
SW480 rereplic: A quantitative high throughput screen for small molecules that induce DNA re-replication in SW480 colon adenocarcinoma cells. SW480 DNA re-replication, Hoechst DNA content imaging, 48 h. Potency, µM (top dose mostly 46.1 µM), actives largely listed as activators. 340,000 tested, 1.8% active; also: nearly all actives have a fitted effect of over 55% in size
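First, 250 cells per well were seeded. Next, compound or vehicle (23 nL) was pinned in, plates sat 48 hr at 37 C. Finally Hoechst was added for 40 min before fluorescence scanning.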
ELG1 DNA repair: qHTS screen for small molecules that inhibit ELG1-dependent DNA repair in human embryonic kidney (HEK293T) cells expressing luciferase-tagged ELG1; 330,000 tested, 2.3% active; HEK293T ELG1-luciferase reporter, luminescence, 16 h; DNA damage induced by 5-fluorouridine; Potency, µM (top dose mostly 46.1 µM), most hits filed as inhibitors; AID 504467, 2011; also: nearly all actives have a fitted effect of over 55% in size
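Overnight (16 hr) co-exposure of 2,000 cells/well to 5-fluorouridine and compound at 37 °C preceded detection. Luciferase was quantified via ONE-Glo luminescence; loss of signal denotes inhibition.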
KB-V1 MDR tox: qHTS assay for MDR1-selective chemotherapeutics: Primary screen using the drug-selected MDR subline cells KB-V1; KB-V1 MDR cells viability, CellTiter-Glo, 72 h; Potency, µM (series often up to 46.1 µM), actives largely listed as cytotoxic; 400,000 tested, 3.4% active; AID 1347076, 2019; also: nearly all actives have a fitted effect of over 60% in size
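KB-V1, DMEM (no phenol red) + 10% FBS; cpd pin-transferred, titration series; 72 h, 37 degrees C; CellTiter-Glo, luminescence. Data normalized, curve-fit.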
Large screens that a line does not name were inactive. Rows were chosen to be rich in hits. Some 8.1% of all compounds tested hit in one or more screens of this group. Calls follow the shape of the dose curve; as a rule, active = well fitted curve in the direction sought with a large enough effect; inconclusive = small, poorly fitted or top-dose-only effect, or another doubt; inactive = no such curve, though single readings can be large; an effect the other way counts as inactive or inconclusive.

CCCCCCn1cnc2c(c1=O)c1nc3ccccc3nc1n2/N=C/c1ccco1	ELG1 DNA repair 15µM, KB-V1 MDR tox inconclusive
O=S(=O)(c1ccc(SCc2ccc(Cl)cc2)nc1)N1CCCC1	none
COc1ccc2oc(/C=C/N(C)C)c(C(=O)c3ccc(Cl)cc3)c2c1	MCF10A rerep 6.3µM
Cc1ccc(-c2n[nH]c(=S)n2C)cc1	KB-3-1 cytotox inconclusive, KB-V1 MDR tox 16.4µM
CC(C)CN1C(=O)C(=O)N(CC(=O)c2ccc3c(c2)CCCC3)C1=O	ELG1 DNA repair inconclusive, KB-V1 MDR tox 16µM
O=C(O)Cc1cn(Cc2ccc(F)cc2)c2ccccc12	none
CCOC(=O)c1c(C)[nH]c(C(=O)OCC(=O)NC(C)C)c1C	KB-V1 MDR tox 23.1µM
COc1ccc(N2CCN(C(=O)c3csc4ccccc34)CC2)cc1	KB-V1 MDR tox 20.6µM
COc1ccc(C(=O)NC(=S)Nc2ccc(N3CCOCC3)c(Cl)c2)cc1[N+](=O)[O-]	ELG1 DNA repair 13µM
COc1cc(OC)c2c(-c3cccc(-c4ccoc4)c3)cc(=O)oc2c1	MCF10A rerep 7.3µM, SW480 rereplic inconclusive, ELG1 DNA repair inconclusive
Cc1ccc(-n2nc(C)c(C(=O)NCCCN3CCN(c4ccc(F)cc4)CC3)c2-n2cccc2)cc1	KB-3-1 cytotox 15µM, KB-V1 MDR tox 16µM (no result: MCF10A rerep, SW480 rereplic, ELG1 DNA repair)
C=CCN(CC=C)C(=S)NC(=O)c1ccc([N+](=O)[O-])cc1	MCF10A rerep inconclusive, KB-3-1 cytotox inconclusive, SW480 rereplic 3.66µM, KB-V1 MDR tox inconclusive
COc1ccc(NC(=O)C[C@H]2C(=O)N(c3ccc(Br)cc3)C[C@@H]2CSC)cc1	none (no result: MCF10A rerep, SW480 rereplic, ELG1 DNA repair)
c1ccc(N2CCN(c3nc(-c4cccs4)nc4ccccc34)CC2)cc1	MCF10A rerep 23.1µM
NNC(=O)c1cc2sccc2s1	MCF10A rerep 3.66µM, KB-3-1 cytotox inconclusive, SW480 rereplic 13µM, ELG1 DNA repair inconclusive, KB-V1 MDR tox inconclusive
CC(=O)Nn1c(COc2ccccc2C)nc2ccccc2c1=O	none
O=S(Cc1ccc(Cl)cc1)CC(O)(c1ccccc1)c1ccccc1 (stereo unspecified)	none
Cc1ccc(S(=O)(=O)N2CCn3cccc3C2C)cc1 (stereo unspecified)	MCF10A rerep inconclusive, KB-V1 MDR tox 13µM
CCOc1cc(/C=C2\C(=O)N(Cc3ccc(C)cc3)C(C)=C2C(=O)OC)ccc1O	MCF10A rerep inconclusive, KB-3-1 cytotox inconclusive, SW480 rereplic inconclusive, ELG1 DNA repair 13µM, KB-V1 MDR tox inconclusive
CCOC(=O)CC1(CCc2ccccc2)Oc2ccccc2N1S(=O)(=O)c1ccc(C)cc1 (stereo unspecified)	KB-3-1 cytotox 18µM, KB-V1 MDR tox inconclusive (no result: MCF10A rerep, SW480 rereplic, ELG1 DNA repair)
CCc1nc2ccccc2c(C(=O)OCC(=O)Nc2cccc(S(=O)(=O)NC3=NCCCCC3)c2)c1C	MCF10A rerep inconclusive, KB-3-1 cytotox inconclusive, SW480 rereplic inconclusive, ELG1 DNA repair 13µM
Cc1ccc2nc(-c3ccc(F)cc3)c(Cc3ccccc3C(F)(F)F)n2c1	none (no result: MCF10A rerep, SW480 rereplic, ELG1 DNA repair)
Cc1cc(-c2n[nH]c(=S)n2/N=C/c2cccc(O)c2)n[nH]1	none
COCCNC(=O)C(C#N)c1nc2ccccc2nc1N1CCCCCC1 (stereo unspecified)	MCF10A rerep inconclusive, ELG1 DNA repair inconclusive, KB-V1 MDR tox 4.1µM
Cc1cc(C)cc(NC(=O)CSc2nncn2-c2ccccn2)c1	none
COc1ccccc1C(=O)NC(CCSC)C(=O)NC1CC1 (stereo unspecified)	ELG1 DNA repair inconclusive
CCCCN(C)S(=O)(=O)c1c(C)[nH]c(=O)[nH]c1=O	none
COc1cccc(OC)c1C1=CC(=O)C[C@H](c2ccc3c(c2)OCO3)C1	MCF10A rerep inconclusive, SW480 rereplic inconclusive, ELG1 DNA repair 9.2µM
Cc1nc(SCC(=O)Nc2c(C)n(C)n(-c3ccccc3)c2=O)c2cnn(-c3ccccc3)c2n1	none (no result: ELG1 DNA repair)
Cc1ccc2cc(C3CC(c4ccco4)=NN3S(=O)(=O)c3ccccc3)c(Cl)nc2c1 (stereo unspecified)	KB-3-1 cytotox inconclusive
COc1ccc(NC(=O)c2c3c(nc4ccccc24)CCC3)cc1	none
COCCCNC(=O)C(C#N)c1nc2ccccc2nc1N1CCN(Cc2ccccc2)CC1 (stereo unspecified)	MCF10A rerep inconclusive
N/C(=N\N=Cc1ccc2c(c1)OCO2)NN=Cc1ccc2c(c1)OCO2	MCF10A rerep 23µM, KB-3-1 cytotox inconclusive, SW480 rereplic inconclusive, KB-V1 MDR tox inconclusive (no result: ELG1 DNA repair)
O=C(NC1=NCCS1)c1cccc(Br)c1	SW480 rereplic inconclusive (no result: ELG1 DNA repair)
O=C(CSc1ccc2ccccc2c1)NC1CCCc2ccccc21 (stereo unspecified)	KB-V1 MDR tox 14.6µM
CSCCC(NC(=O)c1ccc(Cl)cc1Cl)C(=O)N1CCN(C(=O)c2ccccc2)CC1 (stereo unspecified)	none (no result: ELG1 DNA repair)
O=C(CN1CCN(S(=O)(=O)N2CCOCC2)CC1)Nc1ccc(Cl)c(Cl)c1	ELG1 DNA repair inconclusive, KB-V1 MDR tox inconclusive
CCN(CC)CCCNC(=O)c1ccc2c(c1)sc1nc(-c3ccc(C)cc3)cn12	KB-3-1 cytotox 16µM, KB-V1 MDR tox inconclusive (no result: MCF10A rerep, SW480 rereplic, ELG1 DNA repair)
Cn1nnnc1Sc1ncnc2scc(-c3ccccc3Cl)c12	MCF10A rerep inconclusive, KB-3-1 cytotox inconclusive, ELG1 DNA repair inconclusive
CCOc1cc(/C=N/O)cc(Br)c1OCc1ccc(Cl)cc1	MCF10A rerep 11µM, SW480 rereplic inconclusive, ELG1 DNA repair inconclusive
CCOc1cc(S(=O)(=O)NCCCn2ccnc2)ccc1Cl	none
CCOC(=O)c1c(-c2ccccc2Cl)csc1NC(=O)c1cc(S(=O)(=O)N2CCOCC2)ccc1C	MCF10A rerep inconclusive, ELG1 DNA repair inconclusive, KB-V1 MDR tox 10µM
COc1ccccc1/C=N/n1c(N)c(C(=O)NC2CCCCC2)c2nc3ccccc3nc21	MCF10A rerep 10µM, SW480 rereplic 4.1µM
O=C(O)c1ccc(N/N=C/c2ccc(-c3ccccc3Cl)o2)cc1	MCF10A rerep inconclusive, SW480 rereplic 16µM, ELG1 DNA repair inconclusive
CCN1CCN(c2ncc3c(n2)CC(c2ccc(OC)c(OC)c2)CC3=O)CC1 (stereo unspecified)	MCF10A rerep inconclusive, KB-3-1 cytotox 16µM, SW480 rereplic inconclusive, ELG1 DNA repair inconclusive, KB-V1 MDR tox 21µM
Cc1c(C(=O)OCCOc2ccccc2)[nH]c2c1C(=O)CCC2	MCF10A rerep inconclusive, ELG1 DNA repair inconclusive, KB-V1 MDR tox 11.6µM
COc1ccccc1Nc1nc(-c2sc(NC(=O)CC(C)C)nc2C)cs1	KB-3-1 cytotox inconclusive, SW480 rereplic inconclusive, ELG1 DNA repair inconclusive
CCN(CC(=O)NCc1ccc(Cl)cc1)C(=O)c1ccc2cc(OC)ccc2c1	KB-V1 MDR tox inconclusive
Cc1ccc(NP(=O)(c2ccc(N(C)C)cc2NC(=O)c2cccs2)N2CCOCC2)cc1Cl (stereo unspecified)	SW480 rereplic inconclusive, ELG1 DNA repair 16.4µM
CC1CCCCN1CCNC(=O)CC1Oc2ccccc2NC1=O (stereo unspecified)	none
Cc1ccc(OCC(=O)Nc2cccc(-c3nnc(-c4ccccc4)o3)c2)cc1	ELG1 DNA repair inconclusive, KB-V1 MDR tox 2.3µM
Cc1cccc2cc(CN(Cc3nnnn3Cc3ccco3)C3CCCC3)c3nnnn3c12	MCF10A rerep inconclusive, ELG1 DNA repair 20.6µM, KB-V1 MDR tox 11.6µM
CCn1c(=S)sc2c(=O)n(CC(=O)Nc3ccccc3C(F)(F)F)c(C)nc21	ELG1 DNA repair inconclusive
